Abeta yeast res: A-beta toxicity reversal in yeast; yeast expressing A-beta42, growth rescue, OD600, 48 h; response scale: 0% DMSO, 100% iron-clioquinol control; Potency, µM (highest dose often 46.1 µM), usual class: activators; hit rate 0.063% among 410,000; note: nearly all actives have a fitted effect of over 55% in size
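Yeast growth medium received pinned compounds, then yeast cells expressing toxic A-beta were added; plates incubated at 30 C for 48 hr. Growth read as absorbance at 600 nm, normalized to DMSO and equimolar FeCl3 plus clioquinol controls.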
FUS suppressor: FUS proteinopathy suppression in yeast; Potency, µM (series often up to 76.6 µM), most hits filed as activators; AID 1347120; S. cerevisiae FUS-expressing, growth rescue, OD600, 24 h; hit rate 0.24% among 390,000;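 note: plate controls were DMSO vehicle for no effect and reference control for full effect; nearly all actives have a fitted effect of over 55% in size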
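Cultures pregrown in 2.5% raffinose medium are shifted to minimal medium containing 2% galactose to express toxic FUS. Compounds are tested at several concentrations. After 24hr at 30C, growth is quantified at 600 nm absorbance.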
aSyn rescue: inhibitors of alpha-synuclein toxicity in yeast. Yeast expressing alpha-synuclein, growth rescue, BacTiter-Glo, 24 h. Potency, µM (doses to about 46.1 µM), for the others: at the highest dose growth rescue (activation), usual class: activators. hit rate 0.14% among 370,000. AID 652106; note: % of control where 0% means no effect; nearly all actives have a fitted effect of over 65% in size
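Galactose-induced alpha-syn yeast (OD600=0.02, raffinose-pregrown) + pinned cpd, 24 hr, 30 deg C; growth by BacTiter-Glo luminescence. Growth restoration scores as activation.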
ERG Ets-DNA blk: inhibitors of human ERG Ets domain-DNA interaction; fluorescence polarization, His-ERG Ets domain / labelled DNA; P11308; Potency, µM (top dose mostly 76.9 µM), inactives show at the highest dose FP activity, negative = inhibition, usual class: inhibitors; hit rate 0.028% among 370,000; active = well fitted inhibition curve with a large enough effect in the polarisation, with a control signal flat; inconclusive = small, poorly fitted or top-dose-only effect, or effect the other way, or a change in a side signal; inactive = no such curve, though single readings can be large or run the other way; the % refers to the polarisation;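 note: polarization taken with two DNA probes labelled with fluorescein and Texas red; % of control where 0% means no effect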
Target sequence (P11308 whole entry, looked up, the tested form may be a part): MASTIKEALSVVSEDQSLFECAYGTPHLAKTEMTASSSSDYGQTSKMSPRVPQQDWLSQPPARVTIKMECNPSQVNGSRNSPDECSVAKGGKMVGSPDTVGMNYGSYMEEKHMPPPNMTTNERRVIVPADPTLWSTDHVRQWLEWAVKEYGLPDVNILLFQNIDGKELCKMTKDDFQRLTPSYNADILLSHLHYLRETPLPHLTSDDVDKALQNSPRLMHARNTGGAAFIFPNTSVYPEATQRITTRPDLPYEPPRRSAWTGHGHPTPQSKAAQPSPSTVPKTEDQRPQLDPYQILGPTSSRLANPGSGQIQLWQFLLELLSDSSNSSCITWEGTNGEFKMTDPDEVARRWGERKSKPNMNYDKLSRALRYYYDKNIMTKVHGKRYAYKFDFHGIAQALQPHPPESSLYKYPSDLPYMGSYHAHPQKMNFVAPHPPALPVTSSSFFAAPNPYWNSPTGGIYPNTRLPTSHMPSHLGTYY
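His-tagged ERG Ets domain (1 uM in the protein solution; 300mM KCl, 50mM Tris-HCl, 1mM EDTA, 1mM DTT, pH 7.5) received compound, then a probe mix of 5 nM fluorescein-DNA and 100nM Texas-615-DNA. Fluorescence polarization was read for both dyes.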
Mito fusion yeast: inhibitors of mitochondrial division or activators of mitochondrial fusion; S. cerevisiae fusion-defective mutant growth rescue, CellTiterGlo 48 h; Potency, µM (doses to about 46.1 µM), inactives show at the highest dose growth rescue (activation), hits mostly activators; hit rate 0.23% among 320,000; AID 485298; note: % of control where 0% means no effect; nearly all actives have a fitted effect of over 45% in size
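S. cerevisiae fusion-defective temperature-sensitive mutants (e.g. fzo1-1, mgm1-5) grown 48 h at 37C in YPEG (ethanol/glycerol non-fermentable) medium with 23 nl compound per well; growth rescue read as CellTiterGlo luminescence.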
TDP43 rescue: rescues yeast growth from TDP-43 toxicity | Potency, µM (highest dose often 46.1 µM), for the others: at the top dose growth rescue (activation), actives largely listed as activators | TDP-43 expressing yeast growth rescue, BacTiter-Glo, 24 h | hit rate 1.8% among 410,000 | AID 652104; note: % of control where 0% means no effect; nearly all actives have a fitted effect of over 50% in size
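Galactose-induced TDP-43 yeast, OD600=0.02, compound pinned; 24 hr, 30 deg C; BacTiter-Glo luminescence for growth. Inhibitors of TDP-43 toxicity read as activators.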
* marks the source's active call; other numbers are inactive results; i = inactive; u = inconclusive; x = no result given; [ ] = remark or other dose. A selection: hits, their analogues and other compounds. The true share with any hit is near 2.2%. Unless noted, calls come from the whole dose curve; as a rule, active = well fitted curve in the direction sought with a large enough effect; inconclusive = small, poorly fitted or top-dose-only effect, or another doubt; inactive = no such curve, though single readings can be large; an effect the other way counts as inactive or inconclusive. Potency is the fitted concentration of half-maximal effect.

SMILES	Abeta yeast res	FUS suppressor	aSyn rescue	ERG Ets-DNA blk	Mito fusion yeast	TDP43 rescue
COC(=O)[C@]12C[C@H](CC(=O)NCc3ccc(OC)c(OC)c3)C(=O)N(Cc3cccc4ccccc34)C1=C[C@H](C1CCCC1)O[C@@H]2C	x	12.6µM*	x	x	x	x
CC(C)C(=O)N[C@H]1[C@H](O)CCC[C@]12C(=O)N(Cc1ccccc1)c1ccccc12	x	i	x	x	x	x
O=C(/C=C/c1cccc([N+](=O)[O-])c1)NCCSCc1cccc(Cl)c1	i	i	22.7%	-0.3%	u	22.4µM*
Cc1nc(NCc2ccco2)c2c3c(sc2n1)CCC3	i	u	7.1%	-4.2%	-4.6%	u
COc1cccc(C(O)c2nc(-c3ccccc3OC)cs2)c1 (centres undefined)	i	i	u	x	x	22.4µM*
Cc1ccc(S(=O)(=O)N2CCCC(C(=O)NCCN3CCC(Cc4ccccc4)CC3)C2)cc1 (centres undefined)	x	i	x	x	x	x
CC(C)(C)C(=O)Nc1ccccc1C(=O)Nc1cccnc1	i	i	-3.2%	-8.7%	4.6%	-4.6%
Cc1ccc(C(=O)NC(C#N)=C(Cl)Cl)cc1	i	i	6.0%	9.4%	-10.5%	11.2µM*
CC(C)Cc1ccc(C(=O)NCc2ccc3c(c2)OCO3)o1	i	i	-2.9%	21.9%	2.3%	14.1µM*
COc1ccc(Nc2ncnc3c2cnn3Cc2ccccc2)cc1OC	i	i	-7.7%	x	-1.2%	-22.2%
COc1ccc(CNc2oc(COc3cccc(C)c3)nc2C#N)cc1	i	i	x	-1.4%	x	22.4µM*
Cc1ccc(Cl)cc1N1CCN(C(=O)CCn2c(=O)c3cccn3c3cccnc32)CC1	i	i	x	0.1%	x	u
Cc1ccccc1NS(=O)(=O)c1ccc(C(=O)N2CCN(c3ccccc3O)CC2)cc1	i	x	-1.3%	4.6%	4.6%	18.5%
COc1cccc(N2CCN(C3CC(=O)N(c4ccc(F)c(Cl)c4)C3=O)CC2)c1 (centres undefined)	i	i	-6.6%	-1.8%	-0.6%	12.6µM*
CCOC(=O)c1ccc2[nH]c3c(c2c1)CCCC3	i	i	-1.6%	2.1%	2.0%	25.1µM*
Cc1cc2nc3c(nc2cc1C)C1(C(=O)O)CCC3(C)C1(C)C (centres undefined)	i	i	11.1%	4.9%	0.2%	20µM*
Cn1ncc2c(Nc3cc(C(F)(F)F)ccc3Cl)ncnc21	i	i	x	6.3%	x	14.1µM*
CC1CCc2c(sc(NC(=O)c3cc4nc(-c5ccc(Cl)cc5)cc(C(F)(F)F)n4n3)c2C#N)C1 (centres undefined)	i	i	x	4.0%	x	0.0%
OC(Cn1cncn1)c1ccc(Cl)cc1 (centres undefined)	i	i	12.8%	-6.0%	-4.5%	-18.7%
CC(Oc1ccccc1)c1ccnn1S(=O)(=O)c1ccccc1 (centres undefined)	i	i	-6.2%	-9.4%	3.1%	14.2%
Cc1cc(F)ccc1S(=O)(=O)Nc1ccc(C(=O)N2CCCCCC2)cc1	i	i	-3.9%[1.84 µM]	10.2%	2.0%	9.5%
COc1ccc(-c2ccc(C(=O)N3CCOCC3)c3occc23)c(C)c1	i	i	u	x	x	10µM*
O=C1/C(=C/c2ccncc2)SC(=S)N1C1CCS(=O)(=O)C1 (centres undefined)	i	i	0.1%	27.6%	-5.5%	12.6µM*
Cc1ccc(CSc2ccc3nnc(-c4cccnc4)n3n2)cc1	i	i	-1.5%	-3.2%	15.3%	7.2%
NS(=O)(=O)c1ccc(CCNC(=O)CSc2ncnc3ccccc23)cc1	i	i	0.4%	-3.8%	8.2%	-9.1%[0.397 µM]
SMILES	Abeta yeast res	FUS suppressor	aSyn rescue	ERG Ets-DNA blk	Mito fusion yeast	TDP43 rescue
Cc1onc(-c2ccccc2)c1C(=O)N/N=C/C(Br)=C/c1ccccc1	i	x	u	x	u	17.8µM*
C=CCC[C@@H](Cc1ccc(F)cc1)C(=O)OC[C@@H](NC(=O)[C@@H](CC=C)CC(=O)N[C@@H](CO)Cc1ccccc1)C(C)(C)C	i	i	-1.5%	7.2%	x	22.8%
Cc1cn2c(=O)cc(COC(=O)c3cccc(NC(=O)COc4ccccc4Cl)c3)nc2s1	i	i	x	4.9%	x	20.8%
Cc1ccc(-c2noc(C3CCCN(C(=O)c4c(F)cccc4F)C3)n2)cc1 (centres undefined)	i	i	-16.3%	-1.7%	24.9%	-7.0%
CCC(=O)c1ccc(N2CCN(C(=O)c3ccccc3F)CC2)c(F)c1	i	i	6.6%	-2.9%	10µM*	u
CCCCn1c(SCC(=O)OCC)nc2c(sc(=S)n2-c2ccccc2OC)c1=O	i	i	-14.7%	2.5%	2.5%	12.6µM*
CCN(CCO)c1ncnc2c1sc1nc(CC(C)C)c3c(c12)CC(C)(C)OC3	i	u	2.3%	-2.6%	-5.6%	17.8µM*
CCCCCCCCCc1conc1C(=O)/C=C/c1oc2c(c1C)CCC(C)C2 (centres undefined)	i	i	2.8%	x	x	12.1%
Cc1nc(NCc2ccccn2)c2c3c(sc2n1)CCCC3	i	i	-0.4%	-7.6%	20µM*	21.9%
COC(=O)[C@]12C[C@H](CC(=O)N3CCN(C(=O)C4CC4)CC3)C(=O)N(Cc3ccco3)C1=C[C@H](C(C)(C)C)O[C@@H]2C	x	i	x	x	x	x
CCOc1ccc2oc(=O)cc(CN3CCN(C(=O)c4ccc(Cl)cc4)CC3)c2c1	i	u	x	-1.9%	x	27.7%
O=C(Nc1nnc(COc2ccc(Cl)cc2)s1)c1cccs1	i	i	-23.3%	3.2%	4.0%	-6.6%
O=C1/C(=C\c2ccc(O)cc2)SC(=S)N1Cc1ccccc1	i	i	-24.8%	161.3%	-28.0%	x
Cc1ccc(NS(=O)(=O)c2ccc3[nH]c4c(c3c2)CCCCCC4)cc1	i	i	x	-0.9%	x	14.1µM*
C=CC[C@@H](CC(=O)N[C@H](CO)Cc1ccccc1)C(=O)N[C@H](COC(=O)[C@@H](CC=C)Cc1ccc(F)cc1)C(C)(C)C	i	15.8µM*	-10.0%	8.1%	x	16.6%
CCNC(=O)n1nccc1C(C)Oc1ccccc1 (centres undefined)	i	i	0.7%	0.7%	1.0%	11.2µM*
CCCCOC(=O)c1ccc(Nc2ncnc3nc[nH]c23)cc1	i	i	-4.2%	-1.1%	6.1%	2.0%
O=C(NCc1ccccn1)Nc1ccc(Br)cc1Cl	i	i	3.1%	-0.1%	-2.1%	23.7%
Cc1ccc(O)c(-c2n[nH]c3c2C(c2ccccc2F)N(Cc2ccco2)C3=O)c1 (centres undefined)	i	i	x	6.0%	x	16.1%

Bioassay records from PubChem BioAssay.
